From PubChem BioAssay (NCATS)
Inconclusive results are not listed. Unless noted, calls follow the shape of the dose curve; as a rule, active = well fitted curve in either direction with a large enough effect (not every such curve was filed as active); inconclusive = small, poorly fitted or top-dose-only effect, or another doubt; inactive = flat fitted curve, though single readings scatter.

Columns and labels:
[1] = AP1 Signaling Pathway (AID 357); details: ME-180 AP-1-bla reporter, EGF-induced, beta-lactamase ratio, 5 h; at 17.2 µM (top of the series) unless noted; also: % is scaled to controls: 0 for no effect and ±100 for the full control effect
Summary of the method: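 AP-1-bla ME-180 cells with beta-lactamase reporter under AP-1 response element, stimulated with EC50 EGF; compounds titrated, 5 hours at 37 degrees Celsius. CCF4 read at 460/530 nm ratio; positive and negative modulators judged by AC50.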

[2] = NFAT Signaling Pathway (AID 444); details: Jurkat NFAT-bla M1, carbachol, beta-lactamase ratio, 5 h; at 17.2 µM (top of the series) unless noted;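 also: carbachol stimulus at about its EC50 of 1 µM final; % is scaled to controls: 0 for no effect and ±100 for the full control effect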
Summary of the method: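 Jurkat cells with NFAT-driven β-lactamase reporter and co-expressed M1 receptor, stimulated with carbachol (final 1 uM, ~EC50), compound titration, 5 h at 37 °C. CCF4 loaded 1 h at RT; 460/530 nm ratio gave %activity and AC50.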

[3] = Stat Signaling Pathway (AID 446); details: ME-180 (cervical carcinoma) SIE beta-lactamase reporter, IL-6 stimulated, 5 h; at 17.2 µM (top of the series) unless noted;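 also: ME-180 cervical cancer cells given 40 pM IL-6 alongside compound; SIE-controlled beta-lactamase reporter measured as 460/530 nm FRET emission ratio; % is scaled to controls: 0 for no effect and ±100 for the full control effect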
Summary of the method: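 Overnight-plated ME-180 cells bearing a STAT Inducible Element beta-lactamase reporter; 5 h co-exposure to compound and 40 pM IL-6; values normalized to 300 pM IL-6 and 125 nM JAK inhibitor controls.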

[4] = target: Glucocorticoid receptor (Homo sapiens) (UniProt P04150); test: GR-GFP Redistribution (AID 450;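 active = compounds whose dose series gives a full or clear partial fitted curve of increased nuclear translocation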; also: potency is read from the fitted curve at half-maximal effect)
Chain of Glucocorticoid receptor (Homo sapiens) (P04150 whole entry, looked up): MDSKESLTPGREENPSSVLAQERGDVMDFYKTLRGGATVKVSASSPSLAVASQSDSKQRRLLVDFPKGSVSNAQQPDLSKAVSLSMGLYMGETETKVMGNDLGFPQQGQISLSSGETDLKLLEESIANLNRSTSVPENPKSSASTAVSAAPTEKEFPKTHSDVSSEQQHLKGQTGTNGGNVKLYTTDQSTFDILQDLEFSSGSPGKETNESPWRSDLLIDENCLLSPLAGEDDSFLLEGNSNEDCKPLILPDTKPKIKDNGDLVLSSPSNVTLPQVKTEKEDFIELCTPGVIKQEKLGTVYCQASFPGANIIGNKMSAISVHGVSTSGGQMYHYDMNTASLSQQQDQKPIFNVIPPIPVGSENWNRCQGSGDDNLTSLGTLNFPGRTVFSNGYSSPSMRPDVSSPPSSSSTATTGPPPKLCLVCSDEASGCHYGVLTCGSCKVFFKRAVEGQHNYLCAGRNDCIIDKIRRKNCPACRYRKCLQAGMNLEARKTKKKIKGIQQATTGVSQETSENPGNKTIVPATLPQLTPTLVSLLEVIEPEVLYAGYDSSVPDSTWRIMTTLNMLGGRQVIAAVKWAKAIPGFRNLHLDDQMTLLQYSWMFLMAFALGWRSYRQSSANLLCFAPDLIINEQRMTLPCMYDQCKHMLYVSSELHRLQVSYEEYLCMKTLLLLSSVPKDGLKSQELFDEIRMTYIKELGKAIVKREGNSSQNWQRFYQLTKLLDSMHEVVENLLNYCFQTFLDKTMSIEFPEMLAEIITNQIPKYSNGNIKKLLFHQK

CC(=O)NC(=O)Nc1sc(=S)n(C)c1C
inactive: activity change, negative = inhibition [1] -0.255% | activity change, negative = inhibition [2] 15.7% | activity, negative = inhibition [3] 1.93% | Potency [4] > 20.6 µM

Cc1c(/C(O)=C2\C(=O)C(=O)N(CCN(C)C)C2c2cccnc2)cnn1-c1ccccc1 (stereo not given)
inactive: activity change, negative = inhibition [1] 1.75% | activity change, negative = inhibition [2] 9.15% | activity, negative = inhibition [3] 0.0911% | Potency [4] > 20.6 µM

CS(=O)(=O)CCC(C(=O)n1nnc2ccccc21)N1C(=O)c2ccccc2C1=O (stereo not given)
inactive: activity change, negative = inhibition [1] -2.33% | activity change, negative = inhibition [2] -13.1% | activity, negative = inhibition [3] -20.7% | Potency [4] > 20.6 µM

O=C(NC1(C(F)(F)F)C(=O)Nc2c1c(=O)[nH]c(=O)n2-c1ccccc1)c1cccnc1 (stereo not given)
inactive: activity change, negative = inhibition [1] -3.2% | activity change, negative = inhibition [2] 8.45% | activity, negative = inhibition [3] 3.92% | Potency [4] > 20.6 µM

O=CNC(=O)c1ccccc1C(=O)O
inactive: activity change, negative = inhibition [1] -3.37% | activity change, negative = inhibition [2] 3.48% | activity, negative = inhibition [3] 20.3% | Potency [4] > 20.6 µM

CCC(=NC(CC)CO)C1=C(O)CC(C)(C)CC1=O (stereo not given)
inactive: activity change, negative = inhibition [1] 16.1% | activity change, negative = inhibition [2] -5.13% | activity, negative = inhibition [3] 12.8% | Potency [4] > 20.6 µM

CCCCc1nc(N2CCOCC2)c(C#N)c2c1CCCC2
inactive: activity change, negative = inhibition [1] -10.8% | activity change, negative = inhibition [2] -27.2% | activity, negative = inhibition [3] -8.28% | Potency [4] > 20.6 µM

CCCNC(=O)N(C)c1nncnc1C(=O)NC
inactive: activity change, negative = inhibition [1] -9.23% | activity change, negative = inhibition [2] 2.36% | activity, negative = inhibition [3] -3.2% | Potency [4] > 20.6 µM

COc1ccc(-c2cc(-c3ccccc3)n3ncnc3n2)cc1
inactive: activity change, negative = inhibition [1] -5.02% | activity change, negative = inhibition [2] -9.06% | activity, negative = inhibition [3] 1.12% | Potency [4] > 20.6 µM

CC(=O)C1=C(O)C(=O)N(c2ccc(Br)cn2)C1c1ccccc1F (stereo not given)
inactive: activity change, negative = inhibition [1] -1.6% | activity change, negative = inhibition [2] 1.82% | activity, negative = inhibition [3] -16.8% | Potency [4] > 20.6 µM

CCOC(=O)CNS(=O)(=O)c1cc(-c2n[nH]c(=O)c3ccccc23)ccc1C
inactive: activity change, negative = inhibition [1] -5.55% | activity change, negative = inhibition [2] 5.83% | activity, negative = inhibition [3] -10.1% | Potency [4] > 20.6 µM

Cc1[nH]c2ccc3c(ncn3CCC#N)c2c1C
inactive: activity change, negative = inhibition [1] 0.919% | activity change, negative = inhibition [2] 9.51% | activity, negative = inhibition [3] -5.09% | Potency [4] > 20.6 µM

CN1CCN(CCCCC(=O)c2ccccc2)CC1
inactive: activity change, negative = inhibition [1] 16.6% | activity change, negative = inhibition [2] -15.1% | activity, negative = inhibition [3] 9.37% | Potency [4] > 20.6 µM

O=C(Nc1ccc2c(c1)OCCO2)c1ccc(Br)o1
inactive: activity change, negative = inhibition [1] -1.9% | activity change, negative = inhibition [2] 6.17% | activity, negative = inhibition [3] 6.03% | Potency [4] > 20.6 µM

COc1cccc(OC)c1OCCN1CCN(C(=O)c2ccco2)CC1
inactive: activity change, negative = inhibition [1] 17.1% | activity change, negative = inhibition [2] -6.56% | activity, negative = inhibition [3] 11.8% | Potency [4] > 20.6 µM

COc1ccc(OC)c(C2C(C(=O)c3ccco3)=C(O)C(=O)N2CCCN2CCOCC2)c1 (stereo not given)
inactive: activity change, negative = inhibition [1] 11.5% | activity change, negative = inhibition [2] 0.311% | activity, negative = inhibition [3] -6.98% | Potency [4] > 20.6 µM

Cc1cc2c(c(=O)n1CC1CCCO1)C(c1ccc3c(c1)OCO3)C(C#N)=C(N)O2 (stereo not given)
inactive: activity change, negative = inhibition [1] -18.5% | activity change, negative = inhibition [2] -16.1% | activity, negative = inhibition [3] -17.8% | Potency [4] > 20.6 µM

Cc1cc(C(F)(F)F)nn1CC(=O)NCC1CCCO1 (stereo not given)
inactive: activity change, negative = inhibition [1] 3.74% | activity change, negative = inhibition [2] -11% | activity, negative = inhibition [3] 3.03% | Potency [4] > 20.6 µM

COC(=O)CC(=O)Cc1nc(N)nc(Nc2ccc(C)c(C)c2)n1
inactive: activity change, negative = inhibition [1] 9.64% | activity change, negative = inhibition [2] -5.97% | activity, negative = inhibition [3] 1.4% | Potency [4] > 20.6 µM

CCCCOc1ccc(C)cc1CN(CCO)CCO
inactive: activity change, negative = inhibition [1] 27.9% | activity change, negative = inhibition [2] -9.6% | activity, negative = inhibition [3] 5.48% | Potency [4] > 20.6 µM

COC(=O)C(NC(C)=O)(Nc1nc2ccc(S(C)(=O)=O)cc2s1)C(F)(F)F (stereo not given)
inactive: activity change, negative = inhibition [1] -0.134% | activity change, negative = inhibition [2] 7% | activity, negative = inhibition [3] -5.35% | Potency [4] > 20.6 µM

O=C1CCCN1c1ccc(S(=O)(=O)NCc2ccco2)cc1
inactive: activity change, negative = inhibition [1] 1.18% | activity change, negative = inhibition [2] -10.1% | activity, negative = inhibition [3] 2.23% | Potency [4] > 20.6 µM

CCC(=O)Nc1ccc(-c2nnc(SCC(=O)NCC3CCCO3)n2C)cc1 (stereo not given)
inactive: activity change, negative = inhibition [1] -2.29% | activity change, negative = inhibition [2] -1.98% | activity, negative = inhibition [3] 1.52% | Potency [4] > 20.6 µM

CC(=O)Nc1n[nH]c(S(=O)(=O)Cc2ccc(Cl)cc2Cl)n1
inactive: activity change, negative = inhibition [1] -2.5% | activity change, negative = inhibition [2] 4.1% | activity, negative = inhibition [3] 3.27% | Potency [4] > 20.6 µM

Cc1cc(C)n(C(=O)CNC(=O)C2COc3ccccc3O2)n1 (stereo not given)
inactive: activity change, negative = inhibition [1] 15.9% | activity change, negative = inhibition [2] -7.83% | activity, negative = inhibition [3] 24.9% | Potency [4] > 20.6 µM
